Measured values as given in PubChem BioAssay AID1569 (National Center for Advancing Translational Sciences (NCATS), 2009).
Inconclusive results are not listed. Calls of active or inactive are those of the source. Calls come from the whole dose curve; as a rule, active = well fitted inhibition curve with a large enough effect; inconclusive = small, poorly fitted or top-dose-only effect, or effect the other way, or another doubt; inactive = no such curve, though single readings can be large or run the other way.

Test: Confirmation Concentration-Response Assay for lipid storage modulators; note: nearly all actives have a fitted effect of over 80% in size;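 for activity change, negative = inhibition: -100% = full block of lipid deposition by 20 µM Triacsin C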
Settings: Drosophila S3 cells, lipid droplet BODIPY/CellTracker ratio, 18-24 h; series mostly up to 46.1 µM; activity change, negative = inhibition: at the top concentration
Summary of the method: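 Cells at 5,000/well received compound as a titration plus oleic acid (added as 400 uM solution) and were incubated 18–24 h at 24 °C. BODIPY 493/503 lipid signal and CellTracker Red cell count were read by 488-nm laser-scanning cytometry. Activity was normalised to 20 uM Triacsin C.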
Potency is the fitted concentration of half-maximal effect.

Potency, active:
O=C(NCC1(N2CCOCC2)CCCCC1)c1ccc(S(=O)(=O)Nc2ccccc2F)cc1 3.97 µM
CCc1ccc(NC(=O)COc2ccc(/C=C(/C#N)c3nc4ccccc4[nH]3)cc2OC)cc1 7.05 µM
COCCN(C(=O)c1ccccc1F)c1nnc(-c2ccc(OC)cc2)s1 25 µM
CC(=O)Nc1cccc(C(=O)NC2CCCc3c2cnn3-c2ccccc2F)c1 (stereo unspecified) 14.1 µM
OCCNc1c2ccccc2nc2c(F)c(F)c(F)c(F)c12 8.65 µM
CCOc1ccc(CCNC(=O)COC(=O)c2c(C)nn(-c3ccccc3)c2C)cc1OCC 1.58 µM
Cc1ccc(NC(=O)CN(C)C(=O)Cn2ncc(Cl)c(Cl)c2=O)cc1 28.1 µM
O=C(CCC1CCCN(C(=O)c2ccc3c(c2)OCCO3)C1)NCc1ccccc1F (stereo unspecified) 2.23 µM
OC1(c2cccc(C(F)(F)F)c2)CCN(c2ncnc3c2[nH]c2ccc(F)cc23)CC1 7.91 µM
CCOC(=O)C1CCN(C(=O)C2(NC(=O)NC3CCCCC3)CCCCC2)CC1 1.41 µM
CC1=C(C(=O)NC2CCCc3c2cnn3-c2cccc(C)c2C)OCCO1 (stereo unspecified) 0.0137 µM
COc1ccccc1C(=O)O[C@H]1[C@H](Cc2ccccc2)NS(=O)(=O)[C@H]2C[C@@H]3C=C[C@]12O3 8.88 µM
Cc1ccccc1-n1ncc(C(C)NC(=O)c2ccco2)c1C (stereo unspecified) 0.396 µM
CNC(=O)NC(=O)C(C)OC(=O)c1c2c(nc3ccccc13)/C(=C/c1cccs1)CC2 (stereo unspecified) 0.141 µM
COc1ccc(CCNC(=O)Cn2nnc(-c3ccc(N(C)C)cc3)n2)cc1OC 0.705 µM
COc1ccc2oc(C(=O)OCC(=O)NCCc3ccc(S(N)(=O)=O)cc3)c(C)c2c1 4.99 µM
COc1c(C)cc(C(=O)C2CCCN(C(=O)c3ccc4[nH]ccc4c3)C2)cc1C (stereo unspecified) 17.3 µM
CCOC(=O)c1cc2c(ccn2-c2ccc(F)cc2)n1CC(=O)NC(C)(C)C 1.41 µM
COc1cc(/C=N/NC(=O)c2ccc(CN3C(=O)c4cccc5cccc3c45)cc2)cc(OC)c1O 4.99 µM
CCCc1ccc(-c2csc(NC(=O)Cc3cccs3)n2)cc1 1.58 µM
Cc1ccc(NC(=O)CNC(=O)CC23CC4CC(CC(C4)C2)C3)c(O)c1 2.23 µM
CCOC(=O)C1CCN(C(=O)C2(NC(=O)Nc3ccc(F)cc3F)CCCCC2)CC1 1.77 µM
COc1ccc(CCNC(=O)c2ccc(N(C)S(=O)(=O)c3ccc(C)cc3)cc2)cc1OC 14.1 µM
CCC1CCCCN1C(=O)c1cc(COc2ccc3ncccc3c2)on1 (stereo unspecified) 4.34 µM

Activity change, negative = inhibition, inactive:
O=C(NCc1cccnc1)Nc1cc(Cl)cc(Cl)c1 16.6%
O=C(COC(=O)c1ccc(CO)cc1)NCc1cccs1 16.4%
Cc1ccccc1NC(=O)NC1(C(=O)N2CCC(O)CC2)CCCCC1 12.7%
CCOc1ccc(CCNC(=O)COC(=O)CSc2ccccc2C)cc1OCC 22.7%
CC(C)N1CCc2c(sc(NC(=O)c3ccc(S(=O)(=O)N4CCCCC4C)cc3)c2C(N)=O)C1 (stereo unspecified) -14.3%
CCOc1ccc(CCNC(=O)COC(=O)COc2ccc(Br)cc2)cc1OCC 20%
COc1ccc(CCNC(=O)CCc2ccc(S(=O)(=O)NC(C)C)cc2)cc1OC 26%
COc1ccc(NC(=O)NC2(C(=O)N3CCCC(C)C3)CCCCC2)cc1 (stereo unspecified) 19.7%
CN(CC1CCCO1)S(=O)(=O)c1ccc(C(=O)Nc2ccc(F)cc2)cc1 (stereo unspecified) 20.8%
COc1ccc(CCNC(=O)c2noc(C(C)C)c2[N+](=O)[O-])cc1OC 14.7%
COc1ccc(CCNC(=O)CSc2nc(O)cc(=O)[nH]2)cc1OC 15.3%
COc1cccc(C(=O)O[C@H]2[C@H](C)NS(=O)(=O)[C@H]3C[C@@H]4C=C[C@]23O4)c1 8.12%
